Our source for the inhibition values is ChEMBL document CHEMBL1961873, “Compounds: GSK PKIS; Assays: Nanosyn kinase panel” (2012).

Assay [1] addresses RAC-alpha serine/threonine-protein kinase (Homo sapiens) (UniProt P31749). The note with it: at 0.1 µM.
For assay [2] the target is unchanged. The note with it: at 1 µM.
Assay [3] deals with RAC-beta serine/threonine-protein kinase (Homo sapiens) (UniProt P31751). The note with it: at 0.1 µM.
Assay [4] has the same target. The note with it: at 1 µM.
The target in assay [5] is RAC-gamma serine/threonine-protein kinase (Homo sapiens) (UniProt Q9Y243). Particulars: at 0.1 µM.
Assay [6] has the same target. Particulars: at 1 µM.
Assay [7] has as its target G protein-coupled receptor kinase 6 (Homo sapiens) (UniProt P43250). Particulars: at 0.1 µM.
Assay [8] has the same target. The note with it: at 1 µM.
Assay [9] has as its target T1, Rhodopsin kinase GRK7 (Homo sapiens) (UniProt Q8WTQ7).
T1 sequence (whole entry): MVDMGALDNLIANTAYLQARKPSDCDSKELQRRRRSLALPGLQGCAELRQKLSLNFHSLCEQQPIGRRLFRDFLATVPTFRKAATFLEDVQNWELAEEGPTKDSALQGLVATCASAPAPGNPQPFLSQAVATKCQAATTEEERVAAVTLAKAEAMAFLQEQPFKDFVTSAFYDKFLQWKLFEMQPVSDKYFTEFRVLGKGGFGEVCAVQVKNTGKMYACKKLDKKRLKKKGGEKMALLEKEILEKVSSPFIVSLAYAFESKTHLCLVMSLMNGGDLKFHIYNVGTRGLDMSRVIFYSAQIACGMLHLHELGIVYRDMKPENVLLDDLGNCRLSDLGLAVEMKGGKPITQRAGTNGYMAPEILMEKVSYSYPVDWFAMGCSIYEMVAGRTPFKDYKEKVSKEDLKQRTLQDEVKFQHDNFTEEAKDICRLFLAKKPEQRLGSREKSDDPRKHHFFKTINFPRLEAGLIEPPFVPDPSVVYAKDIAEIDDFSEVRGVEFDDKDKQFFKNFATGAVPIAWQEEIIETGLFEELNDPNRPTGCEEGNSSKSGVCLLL
The note with it: at 0.1 µM.

The target in assay [10] is T1, Rhodopsin kinase GRK7 (Homo sapiens). Particulars: at 1 µM.
The target of assay [11] is Serine/threonine-protein kinase MRCK alpha (Homo sapiens) (UniProt Q5VT25). The note with it: at 0.1 µM.
Assay [12] shares this target. The note with it: at 1 µM.
Assay [13] concerns the target Serine/threonine-protein kinase MRCK beta (Homo sapiens) (UniProt Q9Y5S2). Particulars: at 0.1 µM.
The target is the same in assay [14]. The note with it: at 1 µM.
For assay [15], the target named is Ribosomal protein S6 kinase alpha-5 (Homo sapiens) (UniProt O75582). Particulars: at 0.1 µM.
Assay [16] shares this target. Particulars: at 1 µM.
Assay [17] concerns the target Ribosomal protein S6 kinase alpha-4 (Homo sapiens) (UniProt O75676). The note with it: at 0.1 µM.
Assay [18] shares this target. The note with it: at 1 µM.
For assay [19], the target named is Ribosomal protein S6 kinase beta-1 (Homo sapiens) (UniProt P23443). Particulars: at 0.1 µM.
For assay [20] the target is unchanged. Particulars: at 1 µM.

Where “and” joins values, the source holds several entries; their conditions need not be identical. Identical values can stand only once.

Ribosomal protein S6 kinase beta-1 (Homo sapiens), sequence (P23443 whole entry, looked up): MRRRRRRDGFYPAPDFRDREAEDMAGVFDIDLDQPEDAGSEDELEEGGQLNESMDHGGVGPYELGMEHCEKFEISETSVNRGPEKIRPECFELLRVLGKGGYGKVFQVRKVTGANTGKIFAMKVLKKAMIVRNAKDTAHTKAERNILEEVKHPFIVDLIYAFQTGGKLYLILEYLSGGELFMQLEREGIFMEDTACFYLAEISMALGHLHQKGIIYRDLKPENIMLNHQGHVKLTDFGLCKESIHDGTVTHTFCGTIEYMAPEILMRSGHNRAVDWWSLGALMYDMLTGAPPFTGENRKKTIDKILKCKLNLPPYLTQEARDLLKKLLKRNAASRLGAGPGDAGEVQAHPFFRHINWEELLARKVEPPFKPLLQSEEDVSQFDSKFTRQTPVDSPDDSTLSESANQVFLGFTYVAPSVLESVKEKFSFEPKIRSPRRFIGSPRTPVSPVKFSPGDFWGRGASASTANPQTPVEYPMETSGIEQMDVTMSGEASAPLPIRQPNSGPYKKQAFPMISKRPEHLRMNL
Serine/threonine-protein kinase MRCK alpha (Homo sapiens), sequence (Q5VT25 whole entry): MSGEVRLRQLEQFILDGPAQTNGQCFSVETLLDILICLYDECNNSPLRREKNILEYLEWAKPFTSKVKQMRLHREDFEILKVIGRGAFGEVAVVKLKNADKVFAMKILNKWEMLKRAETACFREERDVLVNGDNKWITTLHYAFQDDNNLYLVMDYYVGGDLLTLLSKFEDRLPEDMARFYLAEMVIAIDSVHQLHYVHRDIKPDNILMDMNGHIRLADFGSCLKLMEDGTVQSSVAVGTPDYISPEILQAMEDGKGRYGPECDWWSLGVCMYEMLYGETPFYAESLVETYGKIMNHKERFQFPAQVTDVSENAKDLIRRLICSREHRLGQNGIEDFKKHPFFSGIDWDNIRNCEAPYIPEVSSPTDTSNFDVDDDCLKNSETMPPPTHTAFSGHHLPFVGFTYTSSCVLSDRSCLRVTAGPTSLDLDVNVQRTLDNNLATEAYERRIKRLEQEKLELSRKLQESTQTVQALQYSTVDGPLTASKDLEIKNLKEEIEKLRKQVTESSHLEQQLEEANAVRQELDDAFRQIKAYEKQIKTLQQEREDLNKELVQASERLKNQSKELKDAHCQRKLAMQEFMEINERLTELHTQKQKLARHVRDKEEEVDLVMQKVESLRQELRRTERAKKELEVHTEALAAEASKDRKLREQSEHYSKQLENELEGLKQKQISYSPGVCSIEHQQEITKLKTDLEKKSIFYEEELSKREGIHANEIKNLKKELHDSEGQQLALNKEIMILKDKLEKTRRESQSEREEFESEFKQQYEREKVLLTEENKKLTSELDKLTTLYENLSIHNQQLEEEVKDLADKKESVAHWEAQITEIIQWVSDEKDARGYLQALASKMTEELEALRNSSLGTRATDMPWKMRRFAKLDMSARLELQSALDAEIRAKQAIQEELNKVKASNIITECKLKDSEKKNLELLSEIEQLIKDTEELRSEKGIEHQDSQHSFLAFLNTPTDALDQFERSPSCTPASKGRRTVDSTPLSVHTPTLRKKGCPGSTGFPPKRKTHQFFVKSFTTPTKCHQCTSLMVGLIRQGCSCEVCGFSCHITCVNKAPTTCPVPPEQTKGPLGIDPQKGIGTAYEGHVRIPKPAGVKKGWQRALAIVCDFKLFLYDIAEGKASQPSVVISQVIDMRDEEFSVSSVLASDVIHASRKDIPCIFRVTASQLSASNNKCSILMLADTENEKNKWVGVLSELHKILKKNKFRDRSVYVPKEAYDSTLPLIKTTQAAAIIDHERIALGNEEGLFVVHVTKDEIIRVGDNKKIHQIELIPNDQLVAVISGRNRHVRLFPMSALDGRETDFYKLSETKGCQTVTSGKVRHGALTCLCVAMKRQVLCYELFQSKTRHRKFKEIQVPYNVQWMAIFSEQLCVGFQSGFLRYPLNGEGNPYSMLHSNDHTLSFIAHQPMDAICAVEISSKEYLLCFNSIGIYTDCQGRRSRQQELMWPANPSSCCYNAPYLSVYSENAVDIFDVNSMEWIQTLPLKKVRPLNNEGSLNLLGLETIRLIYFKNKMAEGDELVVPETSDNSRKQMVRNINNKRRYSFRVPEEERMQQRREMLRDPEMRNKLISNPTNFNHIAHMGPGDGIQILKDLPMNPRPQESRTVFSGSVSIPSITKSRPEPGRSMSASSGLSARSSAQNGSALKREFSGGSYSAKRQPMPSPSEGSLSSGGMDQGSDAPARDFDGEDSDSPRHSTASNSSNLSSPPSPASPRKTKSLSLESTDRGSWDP
G protein-coupled receptor kinase 6 (Homo sapiens), sequence (P43250 whole entry, looked up): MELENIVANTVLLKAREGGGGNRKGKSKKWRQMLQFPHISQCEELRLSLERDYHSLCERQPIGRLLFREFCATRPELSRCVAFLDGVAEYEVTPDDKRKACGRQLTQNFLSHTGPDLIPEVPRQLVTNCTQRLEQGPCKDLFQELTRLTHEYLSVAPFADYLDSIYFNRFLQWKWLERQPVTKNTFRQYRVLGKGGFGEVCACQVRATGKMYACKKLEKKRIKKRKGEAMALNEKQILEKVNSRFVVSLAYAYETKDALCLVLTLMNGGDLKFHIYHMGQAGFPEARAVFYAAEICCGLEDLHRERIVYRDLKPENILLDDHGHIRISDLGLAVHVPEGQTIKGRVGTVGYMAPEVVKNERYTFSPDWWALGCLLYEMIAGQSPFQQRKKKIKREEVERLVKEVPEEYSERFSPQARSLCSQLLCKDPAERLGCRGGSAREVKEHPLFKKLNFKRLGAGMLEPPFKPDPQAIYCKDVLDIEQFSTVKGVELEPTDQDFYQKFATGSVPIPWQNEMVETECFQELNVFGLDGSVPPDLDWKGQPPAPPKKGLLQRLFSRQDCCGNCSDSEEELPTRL
RAC-beta serine/threonine-protein kinase (Homo sapiens), sequence (P31751 whole entry): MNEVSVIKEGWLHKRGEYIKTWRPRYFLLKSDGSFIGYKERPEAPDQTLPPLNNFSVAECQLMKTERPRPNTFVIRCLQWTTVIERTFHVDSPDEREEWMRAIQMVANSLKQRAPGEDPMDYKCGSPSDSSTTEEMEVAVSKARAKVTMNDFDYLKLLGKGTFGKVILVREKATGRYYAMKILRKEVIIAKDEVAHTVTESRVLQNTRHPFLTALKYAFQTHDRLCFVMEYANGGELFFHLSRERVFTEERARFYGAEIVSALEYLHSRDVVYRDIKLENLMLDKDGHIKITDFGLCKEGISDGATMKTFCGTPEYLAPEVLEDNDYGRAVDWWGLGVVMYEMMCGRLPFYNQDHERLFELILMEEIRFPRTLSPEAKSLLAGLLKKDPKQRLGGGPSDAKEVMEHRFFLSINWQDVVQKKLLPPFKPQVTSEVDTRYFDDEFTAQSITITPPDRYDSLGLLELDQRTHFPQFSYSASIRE
Ribosomal protein S6 kinase alpha-4 (Homo sapiens), sequence (O75676 whole entry, looked up): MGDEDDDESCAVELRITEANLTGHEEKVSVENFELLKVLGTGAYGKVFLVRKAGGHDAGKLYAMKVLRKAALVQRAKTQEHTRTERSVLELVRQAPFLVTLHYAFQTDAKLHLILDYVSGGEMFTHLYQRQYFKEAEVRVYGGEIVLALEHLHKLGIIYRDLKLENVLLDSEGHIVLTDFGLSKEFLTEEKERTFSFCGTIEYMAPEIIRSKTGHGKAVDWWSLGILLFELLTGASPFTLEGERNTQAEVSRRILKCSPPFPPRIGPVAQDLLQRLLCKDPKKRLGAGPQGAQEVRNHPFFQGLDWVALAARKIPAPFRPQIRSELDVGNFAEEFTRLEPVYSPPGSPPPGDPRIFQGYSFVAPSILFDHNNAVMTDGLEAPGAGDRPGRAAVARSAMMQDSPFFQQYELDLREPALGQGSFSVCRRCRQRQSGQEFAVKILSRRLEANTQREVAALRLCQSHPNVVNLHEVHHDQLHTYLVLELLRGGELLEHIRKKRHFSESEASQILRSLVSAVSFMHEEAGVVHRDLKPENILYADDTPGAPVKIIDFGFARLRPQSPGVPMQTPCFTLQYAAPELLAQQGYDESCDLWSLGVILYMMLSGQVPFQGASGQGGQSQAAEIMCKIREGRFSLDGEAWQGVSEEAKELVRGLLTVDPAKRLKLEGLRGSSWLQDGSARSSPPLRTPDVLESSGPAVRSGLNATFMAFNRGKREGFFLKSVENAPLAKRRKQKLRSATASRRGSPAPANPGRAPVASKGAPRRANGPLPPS
RAC-gamma serine/threonine-protein kinase (Homo sapiens), sequence (Q9Y243 whole entry): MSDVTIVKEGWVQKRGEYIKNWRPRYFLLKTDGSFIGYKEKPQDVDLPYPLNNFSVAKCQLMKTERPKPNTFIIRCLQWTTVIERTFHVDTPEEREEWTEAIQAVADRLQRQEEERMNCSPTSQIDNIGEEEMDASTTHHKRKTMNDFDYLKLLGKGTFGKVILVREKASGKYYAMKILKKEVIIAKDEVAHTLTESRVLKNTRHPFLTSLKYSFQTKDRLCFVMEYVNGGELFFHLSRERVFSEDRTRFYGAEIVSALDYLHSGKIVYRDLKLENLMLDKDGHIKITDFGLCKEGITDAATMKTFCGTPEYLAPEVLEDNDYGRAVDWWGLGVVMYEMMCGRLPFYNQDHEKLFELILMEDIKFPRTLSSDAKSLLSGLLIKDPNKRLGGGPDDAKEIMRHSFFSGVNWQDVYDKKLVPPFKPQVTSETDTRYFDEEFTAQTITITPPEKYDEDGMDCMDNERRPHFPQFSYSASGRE
RAC-alpha serine/threonine-protein kinase (Homo sapiens), sequence (P31749 whole entry): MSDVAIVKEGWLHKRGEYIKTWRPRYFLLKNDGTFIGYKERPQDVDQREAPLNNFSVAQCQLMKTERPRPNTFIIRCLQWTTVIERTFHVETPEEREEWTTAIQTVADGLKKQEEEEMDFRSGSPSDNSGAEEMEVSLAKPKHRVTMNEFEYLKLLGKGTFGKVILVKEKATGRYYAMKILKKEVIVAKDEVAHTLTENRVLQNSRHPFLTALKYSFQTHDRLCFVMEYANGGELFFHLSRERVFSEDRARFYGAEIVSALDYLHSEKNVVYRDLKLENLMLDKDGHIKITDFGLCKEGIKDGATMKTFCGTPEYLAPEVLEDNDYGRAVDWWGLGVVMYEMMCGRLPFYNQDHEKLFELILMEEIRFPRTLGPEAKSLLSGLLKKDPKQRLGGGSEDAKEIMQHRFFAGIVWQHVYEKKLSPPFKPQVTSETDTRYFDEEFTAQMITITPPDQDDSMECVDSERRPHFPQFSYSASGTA

A word on the inhibition: it is the drop in the measured response relative to a control, in per cent. `CCS(=O)(=O)c1ccc(OC)c(Nc2ncc(-c3cccc(F)c3)o2)c1`: the inhibition stood at 0.91% in assay [1]; 0.05% in assay [2]; 0.44% in [3]; 3.48% in assay [4]; 2.02% in assay [5]; 8.05% in assay [6]. In addition, the inhibition in assay [7] worked out at 4.17%; in [8], 2.93%; in [9] it was 9.79%; in assay [10], 3.77%; in assay [11], 4.37%; in assay [12], 2.99%. Further, the inhibition in assay [13] came to 0.15%; in [14], 0.78%; in assay [15], 5.29%; in assay [16] it was 7.75%; in assay [17], 4.36%; in assay [18], 5.01%. Moreover, the inhibition was determined as 2.77% in assay [19] and 5.19% in assay [20].

Turning to `CS(=O)(=O)Nc1ccc(-c2ccc3c(NC(=O)C4CC4)n[nH]c3c2)cc1`, the inhibition came out at 1.74% in [1]; 2.3% in assay [2]; 1.58% in assay [3]; 4.27% in assay [4]; 3.61% in [5]; 0.93% in assay [6]. The inhibition in assay [7] is 2.24%; in assay [8], 1.55%; in [9], 5.28%; in assay [10], 2.36%; in [11], -0.45%; in assay [12] it was -1.86%. The inhibition in assay [13] was -0.12%; in [14], 1.45%; in [15], 3.35%; in assay [16] it was 5.67%; in assay [17], -1%; in assay [18] it was 3.37%. Moreover, the values for the inhibition in assay [19] and in assay [20] were 2.17% and 2.83%, respectively.

`Nc1nonc1-c1nc2cnccc2n1C1CC1`: the inhibition in assay [1] was 1.26% and -2.25%; in assay [2], 8.06% and 5.34%; in [3], 2.53% and -2.31%; in assay [4] it was 5.04% and 2.15%; in assay [5], 1.66% and -2.03%; in [6], 6.38% and 2.16%. Moreover, the inhibition was 0.65% and 3.64% in assay [7]; 6.46% and 11.6% in assay [8]; -3.85% and 3.25% in assay [9]; -0.48% and 7.79% in assay [10]; 4.84% and 5.86% in assay [11]; 35.7% and 40% in [12]. Besides, the inhibition in [13] was 7.62% and 9.27%; in assay [14] it was 41% and 42.7%; in assay [15], 75.6% and 71.7%; in assay [16] it was 82.3% and 76.5%; in [17], 44.6% and 48.9%; in assay [18] it was 75.1% and 74.5%. Moreover, the inhibition in assay [19] is 66.6% and 68.6%; in [20], 89.3% and 88.8%.

Turning to `COc1cc(N2CCN(C(C)C)CC2)ccc1Nc1nc(Nc2cccc(F)c2C(=O)O)c2cc[nH]c2n1`, the inhibition in assay [1] worked out at 0.12%; in assay [2] it was 0.67%; in assay [3] it was 1.27%; in assay [4], 1.08%; in assay [5], 0.73%; in assay [6], 2.08%. Also, the inhibition in assay [7] was 6.59%; in assay [8] it was 10.8%; in assay [9], 3.79%; in assay [10], 5.95%; in assay [11] it was -0.32%; in [12], 1.08%. Also, the inhibition is -1.28% in assay [13]; 0.34% in [14]; 2.89% in [15]; 3.87% in assay [16]; 0.48% in assay [17]; 2.67% in assay [18]. For the same molecule, the inhibition in assay [19] is 1.22%; in assay [20] it was 2.81%.

For the molecule `O=C(O[C@H]1CN[C@H](C#Cc2cc3ncnc(Nc4ccc5c(ccn5Cc5cc(F)ccc5F)c4)c3s2)C1)N1CCOCC1`, the inhibition in [1] came to 0.34%; in [2] it was 1.4%; in assay [3], 1.89%; in assay [4] it was 1.81%; in assay [5] it was 0.84%; in assay [6], 0.51%. For the same molecule, the inhibition in assay [7] was 3.43%; in [8], 5.16%; in assay [9], 3.33%; in assay [10] it was 3.94%; in assay [11] it was -0.29%; in assay [12], -1.5%. The inhibition in assay [13] is 1.19%; in assay [14], 1.68%; in assay [15], -1.77%; in assay [16], -0.4%; in assay [17] it was 2.95%; in [18], 4.34%. Further, the inhibition in [19] stood at 1.82%; in assay [20] it was 1.74%.

Take `CS(=O)(=O)CCNCc1ccoc1-c1ccc2ncnc(Nc3ccc(OCc4ccccc4)cc3)c2c1`: the inhibition was -0.19% in assay [1]; 0.18% in [2]; -0.24% in assay [3]; 0.41% in [4]; -0.09% in assay [5]; 2.03% in assay [6]. In addition, the inhibition was 0.69% in [7]; 1.77% in [8]; 4.11% in [9]; -0.84% in [10]; -1.71% in [11]; -3.38% in [12]. In addition, the inhibition in assay [13] is -0.65%; in [14], -2.47%; in assay [15] it was -0.3%; in [16] it was -2.16%; in assay [17], 0.88%; in assay [18], -1.22%. For the same molecule, the inhibition in [19] is -1.12%; in [20], -1.32%.

For the molecule `COc1ccc2ncn(-c3cc(O[C@H](C)c4ccccc4C(F)(F)F)c(C(N)=O)s3)c2c1`, the inhibition in assay [1] is -0.49%; in [2] it was -0.66%; in assay [3], -0.92%; in assay [4] it was -0.19%; in assay [5], 0.16%; in assay [6], 0.41%. Moreover, the inhibition in assay [7] was -0.28%; in [8], 1.33%; in [9] it was -1.81%; in assay [10], 5.21%; in assay [11] it was -0.19%; in assay [12], 2.79%. Moreover, the inhibition was 0.61% in [13]; 2.31% in assay [14]; -0.46% in assay [15]; -0.11% in [16]; 0.7% in assay [17]; 2.33% in [18]. Further, the values for the inhibition in [19] and in [20] were 0.7% and -0.16%, respectively.

As to `Cc1nnc(-c2cccc(-c3ccc(C(=O)NCC4CC4)cc3)c2)o1`, the inhibition was 0.55% in assay [1]; 1.35% in assay [2]; 2.63% in [3]; 1.84% in assay [4]; 1.35% in assay [5]; 1.48% in assay [6]. Moreover, the inhibition was 3.35% in assay [7]; 10.4% in [8]; 6.78% in assay [9]; 6.04% in [10]; -0.4% in assay [11]; 2.11% in assay [12]. Moreover, the inhibition in assay [13] is -0.19%; in assay [14], -0.8%; in assay [15], 4.52%; in assay [16] it was 3.95%; in [17], 3.13%; in [18] it was 3.75%. Further, the results for the inhibition in assay [19] and in assay [20] were 1.6% and 3.46%, respectively.

`CC(C)c1ccc(-c2cc(-c3c[nH]nc3-c3ccccn3)ccn2)cc1`: the inhibition is 0.13% in [1]; 0.07% in [2]; -0.03% in assay [3]; 0.06% in [4]; 1.01% in assay [5]; 0.29% in assay [6]. In addition, the inhibition in [7] is -1.41%; in [8], -0.19%; in assay [9], 2.99%; in assay [10] it was 1.48%; in assay [11], -0.14%; in assay [12] it was -0.28%. For the same molecule, the inhibition in assay [13] was -0.59%; in assay [14] it was 2.06%; in [15], 1.59%; in assay [16] it was 1.63%; in assay [17], 1.53%; in assay [18] it was 2.87%. Moreover, the results for the inhibition in assay [19] and in assay [20] were 0.17% and -0.41%, respectively.

For the molecule `COc1ccccc1-c1cc(/C=C2\C(=O)Nc3ncc(Br)cc32)cc(Br)c1O`, the inhibition in assay [1] was found to be 0.67%; in assay [2] it was 0.15%; in assay [3], 1.96%; in assay [4] it was 2.36%; in assay [5], 1.93%; in assay [6], 0.61%. Further, the inhibition in assay [7] was 5.35%; in assay [8], 30.3%; in assay [9], 28.7%; in assay [10] it was 57.2%; in assay [11] it was -0.66%; in assay [12], -2.56%. Moreover, the inhibition is -0.06% in [13]; -0.72% in assay [14]; 3.42% in [15]; 1.75% in [16]; 1.76% in assay [17]; 6.3% in assay [18]. The inhibition came out at 2.51% in assay [19] and 2.75% in assay [20].
